The source of these data is the antibiotic and cytotoxicity screens of Wong et al. (2023).

SMILES strings stand for the structures. Hit rate of the full screen: of about 39,000 compounds, about 3,300 (8.5%) were called active. The entries come from a sample that favours actives as a whole.

The subject of this experiment is HepG2. Kind of experiment: cytotoxicity call (relative viability < 0.9). The settings on record: 10 µM.
Turning to `C[C@@H]1CN([C@@H](C)CO)C(=O)c2cc(NC(=O)C3CCCCC3)ccc2O[C@@H](C)CCCCO[C@@H]1CN(C)S(=O)(=O)c1ccc(Cl)cc1`, the cytotoxicity call is “inactive”. Turning to `Cc1noc(C)c1NC(=O)N(C)C[C@H]1Oc2ccc(NS(C)(=O)=O)cc2CC(=O)N([C@@H](C)CO)C[C@@H]1C`, the cytotoxicity call was “inactive”. As to `C[C@H](CO)N1C[C@H](C)[C@@H](CN(C)Cc2ccc(C(=O)O)cc2)Oc2ccc(NC(=O)Nc3cccc4ccccc34)cc2CC1=O`, the cytotoxicity call is “inactive”.

Turning to `C=CCC[C@@H](Cc1ccc(F)cc1)C(=O)OC[C@@H]1CCCN1C(=O)[C@H](CC=C)CC(=O)N(CCO)Cc1ccccc1`, the cytotoxicity call was “inactive”. The same measure for `C[C@@H]1CN([C@@H](C)CO)C(=O)Cc2cc(NS(=O)(=O)c3ccc(F)cc3)ccc2O[C@@H]1CN(C)Cc1ccc(Cl)c(Cl)c1`: “active”; for `O=C(O[C@@H]1Cc2c(O)cc(O)cc2O[C@@H]1c1cc(O)c(O)c(O)c1-c1c([C@H]2Oc3cc(O)cc(O)c3C[C@H]2O)cc(O)c(O)c1O)c1cc(O)c(O)c(O)c1`: “inactive”; for `C[C@H]1CN([C@@H](C)CO)C(=O)Cc2cc(NC(=O)Nc3ccc(C#N)cc3)ccc2O[C@H]1CN(C)S(=O)(=O)c1ccc(Oc2ccccc2)cc1`: “inactive”. The same measure for `COc1ccc(NC(=O)Nc2ccc3c(c2)C(=O)N([C@H](C)CO)C[C@H](C)[C@H](CN(C)C(=O)Nc2ccccc2)OCCCC[C@@H](C)O3)cc1`: “inactive”; for `O=S1(=O)N[C@H](c2ccccc2)CO1`: “inactive”.

As for `C[C@@H]1CCCCO[C@@H](CN(C)C(=O)Nc2cccc3ccccc23)[C@H](C)CN([C@H](C)CO)C(=O)c2cc(NC(=O)NC3CCCCC3)ccc2O1`, the cytotoxicity call is “inactive”. For `C[C@@H]1CN([C@@H](C)CO)C(=O)c2cc(NC(=O)Cn3cnnn3)ccc2O[C@@H]1CN(C)S(=O)(=O)c1ccc(F)cc1`, the cytotoxicity call was “inactive”. The same measure for `CO[C@@H]1CN(C)C(=O)c2cc(NC(=O)Nc3cccc(F)c3)ccc2OC[C@@H](C)N(C(=O)Nc2c(C)noc2C)C[C@H]1C`: “inactive”; for `CC(C)NC(=O)N(C)C[C@H]1OCCCC[C@H](C)Oc2ccc(NC(=O)C3CCCCC3)cc2C(=O)N([C@H](C)CO)C[C@H]1C`: “inactive”. As for `COc1ccccc1C#Cc1ccc2c(c1)O[C@@H](CN(C)C(C)=O)[C@@H](C)CN([C@@H](C)CO)S2(=O)=O`, the entry is “inactive”; as for `C[C@@H]1CN([C@H](C)CO)C(=O)c2cc(NS(=O)(=O)c3ccccc3)ccc2O[C@@H]1CN(C)S(=O)(=O)c1ccc(F)cc1`, “inactive”. The same measure for `NC(=O)CC[C@H](N)C(=O)O`: “inactive”; for `COc1ccccc1-c1ccc2n(c1=O)C[C@H]1[C@H](CO)[C@@H](C(=O)NCC3CC3)N(S(C)(=O)=O)[C@@H]21`: “inactive”; for `CC(C)NC(=O)N(C)C[C@@H]1Oc2ncc(-c3ccc(C(=O)N(C)C)cc3)cc2C(=O)N([C@@H](C)CO)C[C@H]1C`: “inactive”.

In the case of `C[C@@H]1CN([C@H](C)CO)C(=O)Cc2cc(NC(=O)Nc3ccc(C(F)(F)F)cc3)ccc2O[C@H]1CN(C)Cc1ccc2c(c1)OCO2`, the cytotoxicity call was “inactive”. Consider `C[C@@H]1CN([C@@H](C)CO)C(=O)c2cc(NC(=O)Nc3ccc(F)cc3)ccc2O[C@@H]1CN(C)Cc1ccc(Cl)c(Cl)c1`, for which the cytotoxicity call was “active”. The same measure for `Oc1ccc(Cl)c2cccnc12` [listing 1 of 2 here]: “active”. As to `O=C(CN1CCOCC1)NCC[C@H]1CC[C@@H](NS(=O)(=O)c2ccc(F)cc2)[C@H](CO)O1`, the cytotoxicity call is “inactive”. As for `C[C@H]1CN([C@@H](C)CO)C(=O)c2cc(NC(=O)CCCN(C)C)ccc2O[C@@H]1CN(C)C(=O)Nc1ccccc1`, the entry is “inactive”; as for `O=C(C[C@H]1CC[C@@H]2[C@H](COC[C@H](O)CN2C(=O)c2cnccn2)O1)N1CCN(c2ccccc2)CC1`, “inactive”. As to `CC(C)(C(=O)O)c1ccc([C@@H](O)CCCN2CCC(C(O)(c3ccccc3)c3ccccc3)CC2)cc1`, the cytotoxicity call was “inactive”. For the molecule `C[C@H](CO)N1C[C@H](C)[C@H](CN(C)Cc2ccc(Oc3ccccc3)cc2)Oc2ccc(NC(=O)C3CC3)cc2C1=O`, the cytotoxicity call is “inactive”. As for `O=C(COP(=O)(O)O)[C@H](O)[C@@H](O)COP(=O)(O)O`, the entry is “inactive”. `Cc1ccc(S(=O)(=O)Nc2cc([C@@H](C(=O)OC(C)C)C(=O)C(F)(F)F)c(O)c3ccccc23)c(C)c1`: the cytotoxicity call was “inactive”. For the molecule `COc1ccc(S(=O)(=O)Nc2ccc3c(c2)C(=O)N([C@@H](C)CO)C[C@@H](C)[C@@H](CN(C)C(=O)Nc2c(C)noc2C)OCCCC[C@H](C)O3)cc1`, the cytotoxicity call is “inactive”.

With `C[C@@H]1CN([C@H](C)CO)C(=O)Cc2cc(NC(=O)Nc3ccc4c(c3)OCO4)ccc2O[C@H]1CN(C)Cc1ccc(-c2ccccc2)cc1`, the cytotoxicity call is “inactive”. As to `CCCN(C)C[C@@H]1OCCCC[C@@H](C)Oc2ccc(NC(=O)Nc3ccc(C(F)(F)F)cc3)cc2C(=O)N([C@H](C)CO)C[C@H]1C`, the cytotoxicity call is “inactive”. As for `C[C@@H]1CN([C@H](C)CO)C(=O)c2cc(NC(=O)NC3CCCCC3)ccc2O[C@@H](C)CCCCO[C@@H]1CN(C)Cc1ccc(Cl)c(Cl)c1`, the entry is “inactive”. As for `C[C@H]1CN([C@@H](C)CO)C(=O)Cc2cc(NC(=O)Nc3ccc4c(c3)OCO4)ccc2O[C@@H]1CN(C)C(=O)Nc1ccc(C(F)(F)F)cc1`, the entry is “inactive”; as for `O=C(CCCCCNC(=O)OCc1ccc(CO[C@@H]2C[C@H](C3CCCCC3)C=C(C(=O)N3CCN(Cc4ccccc4)CC3)O2)cc1)NO`, “inactive”; as for `C[C@H]1CN([C@@H](C)CO)C(=O)Cc2cc(NS(=O)(=O)c3cccs3)ccc2O[C@@H]1CN(C)S(=O)(=O)c1cn(C)cn1`, “inactive”.

As for `N=C(N=C(N)N)Nc1ccccc1`, the cytotoxicity call was “inactive”. Regarding `Oc1ccc(Cl)c2cccnc12` [listing 2 of 2 here], the cytotoxicity call was “active”. Turning to `NCc1nnnn1-c1ccc(F)cc1`, the cytotoxicity call was “inactive”. Consider `COc1ccc(O)c(N)c1`, for which the cytotoxicity call was “active”.

Regarding `C[C@@H]1CN([C@@H](C)CO)C(=O)c2cc(NS(=O)(=O)c3ccccc3)ccc2O[C@@H](C)CCCCO[C@@H]1CN(C)S(=O)(=O)c1cn(C)cn1`, the cytotoxicity call is “inactive”. The same measure for `CSc1nc(-c2ccccc2)cc(-c2cccs2)c1C#N`: “inactive”; for `C[C@H](CO)N1C[C@H](C)[C@H](CN(C)S(=O)(=O)c2ccc(F)cc2)OCCCC[C@H](C)Oc2ccc(NS(=O)(=O)c3ccc(Cl)cc3)cc2C1=O`: “inactive”; for `COc1ccc(C#Cc2ccc3c(c2)[C@]2(C(=O)N3)[C@H](c3ccc(OCCO)cc3)N3[C@H](c4ccccc4)[C@H](c4ccccc4)OC(=O)[C@H]3[C@@H]2C(=O)NC[C@H](O)c2ccccc2)cc1`: “inactive”. The same measure for `C[C@@H]1CN([C@H](C)CO)S(=O)(=O)c2ccc(C#CC3CC3)cc2O[C@H]1CN(C)Cc1cccc(F)c1`: “inactive”; for `Nc1ncnc2c1ncn2CCO`: “inactive”; for `COc1cc(/C=C/C(=O)N2CCC=CC2=O)cc(OC)c1OC(=O)CCCCCCCCCCC(=O)Oc1c(OC)cc(/C=C/C(=O)N2CCC=CC2=O)cc1OC`: “inactive”. As for `CC(=O)OC1CC23CC24CCC(OC2OCC(O)C(O)C2O)C(C)(C)C4CCC3C2(C)CC3OC4(CC(C)C3C12C)OC(O)C1(C)OC41` (centres undefined), the entry is “inactive”; as for `COc1ccc(NC(=O)Nc2ccc3c(c2)C(=O)N([C@@H](C)CO)C[C@H](C)[C@@H](CN(C)Cc2ccc(C(F)(F)F)cc2)OCCCC[C@H](C)O3)cc1`, “inactive”; as for `C[C@@H]1CCCCO[C@H](CN(C)C(=O)Nc2ccc(C(F)(F)F)cc2)[C@H](C)CN([C@H](C)CO)C(=O)c2cc(NS(=O)(=O)c3ccc(F)cc3)ccc2O1`, “active”. Take `Cc1noc(C)c1S(=O)(=O)Nc1ccc2c(c1)C(=O)N([C@@H](C)CO)C[C@H](C)[C@H](CN(C)S(C)(=O)=O)O2`: the cytotoxicity call is “inactive”. In the case of `O=C(C[C@@H]1C[C@H]2c3cc(NS(=O)(=O)c4ccc(F)cc4)ccc3O[C@H]2[C@H](CO)O1)NC1CCCC1`, the cytotoxicity call is “inactive”. The same measure for `COc1ccc(S(=O)(=O)Nc2ccc3c(c2)C(=O)N([C@@H](C)CO)C[C@H](C)[C@@H](CN(C)C(=O)Nc2cccc4ccccc24)OCCCC[C@@H](C)O3)cc1`: “inactive”; for `COc1cccc(S(=O)(=O)Nc2ccc3c(c2)C(=O)N(C)C[C@H](OC)[C@@H](C)CN(C(=O)Cc2cccnc2)[C@@H](C)CO3)c1`: “inactive”; for `COc1ccc(S(=O)(=O)N(C)C[C@@H]2Oc3ccc(NC(=O)Nc4cccc(C(F)(F)F)c4)cc3CC(=O)N([C@@H](C)CO)C[C@@H]2C)cc1Cl`: “active”. For `C[C@@H]1CCCCO[C@H](CN(C)Cc2ccc3c(c2)OCO3)[C@@H](C)CN([C@H](C)CO)C(=O)c2cc(NC(=O)Nc3ccc(F)cc3)ccc2O1`, the cytotoxicity call is “active”. The same measure for `O=C(C[C@@H]1CC[C@@H]2[C@H](COC[C@@H](O)CN2C(=O)Nc2ccc(Cl)c(Cl)c2)O1)NCc1ccncc1`: “active”. On to `C=CC(C1=CC(=O)C=CC1=O)c1ccccc1` (centres undefined), for which the cytotoxicity call is “active”. As for `C[C@@H]1CCCCO[C@H](CN(C)S(=O)(=O)c2ccc(F)cc2)[C@H](C)CN([C@@H](C)CO)C(=O)c2cc(NC(=O)c3ccccc3)ccc2O1`, the entry is “inactive”; as for `O/N=C/c1ccccc1C(F)(F)F`, “active”; as for `C[C@@H]1CN([C@H](C)CO)C(=O)c2cc(-c3cncnc3)cnc2O[C@H]1CN(C)C(=O)Nc1ccc2c(c1)OCO2`, “inactive”.

In the case of `Cc1ccc(-c2cnc3c(c2)C(=O)N([C@@H](C)CO)C[C@H](C)[C@H](CN(C)C(=O)Cc2ccncc2)O3)cc1`, the cytotoxicity call was “inactive”. For the molecule `C[C@H](CO)N1C[C@H](C)[C@@H](CN(C)C(=O)CN(C)C)Oc2cc(C#C[C@@H](C)O)ccc2S1(=O)=O`, the cytotoxicity call was “inactive”.

With `C[C@H](CO)N1C[C@H](C)[C@H](CN(C)CC2CCCCC2)Oc2ccc(NC(=O)CCCCCC(=O)Nc3ccccc3N)cc2C1=O`, the cytotoxicity call is “active”.

For the molecule `C[C@H](CO)N1C[C@H](C)[C@H](CN(C)S(C)(=O)=O)Oc2cc(-c3ccccc3F)ccc2S1(=O)=O`, the cytotoxicity call is “inactive”. As for `C[C@@H]1[C@@H]([Si](C)(C)F)[C@H](CCO)O[C@@]12C(=O)N(Cc1ccccc1)c1ccc(N(C=O)c3ccccc3)cc12`, the entry is “inactive”; as for `COc1ccc(NC(=O)Nc2ccc3c(c2)C(=O)N([C@H](C)CO)C[C@H](C)[C@@H](CN(C)C(=O)Nc2cccc4ccccc24)O3)cc1`, “inactive”. The same measure for `C[C@@H]1CN([C@H](C)CO)C(=O)Cc2cc(NC(=O)NC3CCCCC3)ccc2O[C@@H]1CN(C)Cc1ccc(Oc2ccccc2)cc1`: “active”; for `COc1ccc(NC(=O)Nc2ccc3c(c2)C(=O)N([C@@H](C)CO)C[C@H](C)[C@H](CN(C)S(=O)(=O)c2ccc(Cl)cc2)OCCCC[C@@H](C)O3)cc1`: “inactive”; for `CN1CCN(CCO)C(=O)C12CCN([C@H]1CCOC1)CC2`: “inactive”. For the molecule `C[C@@H]1CN([C@H](C)CO)C(=O)c2cc(NC(=O)C3CCCCC3)ccc2O[C@@H](C)CCCCO[C@H]1CN(C)S(=O)(=O)c1ccc(Cl)cc1`, the cytotoxicity call was “inactive”.

Regarding `COCC#Cc1ccc([C@H]2[C@@H](CO)N3C(=O)CN(C(=O)C4CCOCC4)C[C@@H]23)cc1`, the cytotoxicity call was “inactive”. For the molecule `Cc1ccc(S(=O)(=O)N(C)C[C@H]2OCCCC[C@@H](C)Oc3ccc(NC(=O)C4CCCCC4)cc3C(=O)N([C@H](C)CO)C[C@@H]2C)cc1`, the cytotoxicity call was “active”. The same measure for `COc1ccc2nc3cc(Cl)ccc3c(Nc3cc(CN4CCCC4)c(O)c(CN4CCCC4)c3)c2n1.O=P(O)(O)O.O=P(O)(O)O.O=P(O)(O)O.O=P(O)(O)O`: “active”. As for `C[C@@H]1CCCCO[C@@H](CN(C)Cc2ccc3c(c2)OCO3)[C@H](C)CN([C@@H](C)CO)C(=O)c2cc(NC(=O)C3CCCCC3)ccc2O1`, the entry is “inactive”.
